Tests used:
[1] = system: Botulinum neurotoxin type F light chain protease (Clostridium botulinum); test: Clostridium botulinum type F light chain protease inhibitors, microsphere substrate cleavage, validation (AID 588459); details: multiplex microsphere protease substrate cleavage assay, flow cytometry; at 10 µM; stronger effect = higher value
[2] = biological target: Botulinum neurotoxin type A (Clostridium botulinum) (UniProt P0DPI0); test: BoNT/A light chain protease inhibitors, biochemical, multiplex microsphere flow cytometry, validation set (AID 588460); details: at 10 µM, stronger effect = higher value
[3] = biological target: Lethal factor (Bacillus anthracis) (UniProt P15917); test: Bacillus anthracis lethal factor inhibition, microsphere flow cytometry protease assay, validation at 10 µM (AID 588461); details: multiplex microsphere protease cleavage assay, stronger effect = higher value

Measured: inhibition

Sequence of Botulinum neurotoxin type A (Clostridium botulinum) (P0DPI0 whole entry, looked up): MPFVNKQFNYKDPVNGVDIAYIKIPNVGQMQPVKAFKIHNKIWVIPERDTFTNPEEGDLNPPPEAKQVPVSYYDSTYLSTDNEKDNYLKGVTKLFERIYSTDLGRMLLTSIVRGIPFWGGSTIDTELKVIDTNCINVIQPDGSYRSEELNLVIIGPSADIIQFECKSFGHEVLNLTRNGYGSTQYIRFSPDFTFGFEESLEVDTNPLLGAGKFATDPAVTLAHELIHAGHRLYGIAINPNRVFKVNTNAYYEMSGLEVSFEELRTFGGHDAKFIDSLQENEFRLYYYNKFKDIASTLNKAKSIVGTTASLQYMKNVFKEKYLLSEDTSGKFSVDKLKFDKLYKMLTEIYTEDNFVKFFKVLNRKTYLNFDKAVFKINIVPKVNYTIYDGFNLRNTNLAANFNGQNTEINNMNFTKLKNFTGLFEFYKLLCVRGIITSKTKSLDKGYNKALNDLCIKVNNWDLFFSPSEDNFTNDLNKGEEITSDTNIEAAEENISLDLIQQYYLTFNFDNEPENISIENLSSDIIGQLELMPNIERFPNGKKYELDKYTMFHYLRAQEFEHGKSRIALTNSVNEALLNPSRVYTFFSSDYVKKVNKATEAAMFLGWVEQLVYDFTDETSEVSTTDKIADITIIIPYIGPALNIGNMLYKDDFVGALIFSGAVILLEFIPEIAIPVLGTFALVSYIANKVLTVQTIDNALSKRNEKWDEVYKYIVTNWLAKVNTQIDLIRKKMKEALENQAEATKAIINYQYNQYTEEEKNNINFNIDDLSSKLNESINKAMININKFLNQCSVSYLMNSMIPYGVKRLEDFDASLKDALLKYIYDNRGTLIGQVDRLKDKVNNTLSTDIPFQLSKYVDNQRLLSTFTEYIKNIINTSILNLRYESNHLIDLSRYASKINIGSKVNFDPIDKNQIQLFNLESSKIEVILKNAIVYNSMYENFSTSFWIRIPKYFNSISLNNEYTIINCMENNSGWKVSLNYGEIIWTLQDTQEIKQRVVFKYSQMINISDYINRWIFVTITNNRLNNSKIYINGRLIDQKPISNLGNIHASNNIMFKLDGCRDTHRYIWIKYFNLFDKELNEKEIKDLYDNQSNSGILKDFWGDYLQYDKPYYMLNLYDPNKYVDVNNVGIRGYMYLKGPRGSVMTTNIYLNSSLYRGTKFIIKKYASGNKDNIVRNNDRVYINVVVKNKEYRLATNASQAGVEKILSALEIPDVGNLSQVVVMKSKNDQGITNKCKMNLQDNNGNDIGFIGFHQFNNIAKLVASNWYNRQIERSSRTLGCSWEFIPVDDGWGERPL
Sequence of Lethal factor (Bacillus anthracis) (P15917 whole entry, looked up): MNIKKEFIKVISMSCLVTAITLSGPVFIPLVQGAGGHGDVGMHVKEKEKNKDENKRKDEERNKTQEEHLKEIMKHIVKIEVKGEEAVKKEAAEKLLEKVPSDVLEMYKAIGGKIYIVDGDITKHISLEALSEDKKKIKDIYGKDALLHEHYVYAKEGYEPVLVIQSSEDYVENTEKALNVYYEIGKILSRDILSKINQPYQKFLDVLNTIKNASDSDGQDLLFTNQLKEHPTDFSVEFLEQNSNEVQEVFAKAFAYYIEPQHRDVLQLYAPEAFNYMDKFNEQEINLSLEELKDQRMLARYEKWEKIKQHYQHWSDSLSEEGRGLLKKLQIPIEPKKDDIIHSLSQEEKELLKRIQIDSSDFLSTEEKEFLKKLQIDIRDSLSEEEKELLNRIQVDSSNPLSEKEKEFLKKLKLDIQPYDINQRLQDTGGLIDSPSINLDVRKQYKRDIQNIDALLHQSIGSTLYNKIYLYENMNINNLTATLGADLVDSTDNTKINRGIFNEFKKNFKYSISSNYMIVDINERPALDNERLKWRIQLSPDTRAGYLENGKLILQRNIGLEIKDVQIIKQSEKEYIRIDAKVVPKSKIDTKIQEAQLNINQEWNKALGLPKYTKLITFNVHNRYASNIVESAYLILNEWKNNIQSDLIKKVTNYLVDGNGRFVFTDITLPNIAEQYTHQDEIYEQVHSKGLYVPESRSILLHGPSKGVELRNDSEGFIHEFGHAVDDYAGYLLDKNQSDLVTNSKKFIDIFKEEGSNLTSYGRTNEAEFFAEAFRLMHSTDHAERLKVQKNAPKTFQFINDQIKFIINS

Cc1cccc(Nc2ncccc2C(=O)O)c1C
inactive: [1] -2.7% | [2] -1.6% | [3] -4.7%

CC1CCc2cc(F)cc3c(=O)c(C(=O)O)cn1c23 (stereo unspecified)
inactive: [1] 3.2% | [2] 1.8% | [3] 3.5%

O=C(O)c1ccccc1O
inactive: [1] 0.4% | [2] -0.5% | [3] 2.3%

O=C(OCCNC(=O)c1ccc2ccccc2n1)c1ccc(F)cc1
inactive: [1] 1.8% | [2] -0.7% | [3] 4.4%

CC1(C)C2CCC1(C(=O)O)c1nc3ccccc3nc12 (stereo unspecified)
inactive: [1] -0.2% | [2] -0.9% | [3] -0.2%

CSc1ccc(/C=N/N2CCN(Cc3ccc(C)cc3C)CC2)cc1
inactive: [1] -0.3% | [2] -0.6% | [3] -0.3%

CN1CCCC(OC(=O)c2ccc3c(c2)OCCO3)C1 (stereo unspecified)
inactive: [1] 1% | [2] 0.8% | [3] -2.2%

CCOc1cc(C=O)ccc1OCCSc1ccc(C)cc1
inactive: [1] 1.3% | [2] 0.4% | [3] -3.6%

Cn1nc(-c2ccccn2)nc2c(=O)n(C)c(=O)nc1-2
inactive: [1] -0.9% | [2] 2.9% | [3] -13%

Cc1oc2cc(O)cc(O)c2c(=O)c1-c1ccc2c(c1)OCCCO2
inactive: [1] 1.4% | [2] -0.4% | [3] -5.8%

Cc1cc(-c2nn(-c3ccccc3F)cc2CN2CCC(O)CC2)c(C)s1
inactive: [1] -1.7% | [2] 0.2% | [3] -1.4%

CCC(C)n1ncn(-c2ccc(N3CCN(c4ccc(OCC5COC(Cn6cncn6)(c6ccc(Cl)cc6Cl)O5)cc4)CC3)cc2)c1=O (stereo unspecified)
inactive: [1] 2.7% | [2] -0.4% | [3] 4.4%
